Assay outcomes: PubChem, National Center for Advancing Translational Sciences (NCATS)
Tau fibril ThT – blocks human tau fibril formation measured by thioflavin T; P10636; recombinant tau K18 P301L, heparin-induced fibrillization, ThT fluorescence; Potency, µM (doses to about 57.4 µM), for inactives: at the top dose activity, negative = inhibition, most hits filed as inhibitors; hit rate 2.1% among 270,000; AID 1460; also: potency is read from the fitted curve at half-maximal effect; nearly all actives have a fitted effect of over 55% in size
Target sequence (P10636 561-689 P618L limits assumed): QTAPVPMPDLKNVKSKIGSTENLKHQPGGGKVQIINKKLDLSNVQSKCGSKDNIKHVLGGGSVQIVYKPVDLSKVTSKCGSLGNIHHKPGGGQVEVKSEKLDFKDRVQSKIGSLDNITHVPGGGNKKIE
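Recombinant human tau K18 fragment […] carrying P301L, 15 uM unlabeled plus 0.24 uM Alexa 594-labeled, was fibrillized with 20 uM heparin in 100 mM sodium acetate pH 7 for 6 hr at 37 C; 30 uM ThT fluorescence read after 1 hr.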
FBPA coupling cs – inhibits coupling enzyme system, counter-screen for aldolase hits; activity change, negative = inhibition, % at 58.2 µM, hits read low; hit rate 0.67% among 290,000; coupling enzyme system counterscreen, AmpLite Red fluorescence; in the data active = activity change below about -30%
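Fluorescence at 525 nm excitation and 598 nm emission measured inhibition of the coupled detection system without aldolase. Compounds (at 57.5 uM final) were preincubated 10 min at room temperature with coupling enzyme reagent before a 20 min substrate/AmpLite Red step.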
Tau fibril FP – inhibitors of human tau fibril formation; P10636; K18 P301L tau heparin fibrillization, Alexa594 FP, 6 h; Potency, µM (top dose mostly 57.7 µM), for inactives: top-dose activity, negative = inhibition, actives largely listed as inhibitors; hit rate 0.39% among 280,000; also: potency is read from the fitted curve at half-maximal effect; nearly all actives have a fitted effect of over 55% in size
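Human tau K18 […] P301L fragment, 15 uM unlabeled plus 0.24 uM Alexa 594-labeled tau (final), with compound and 20 uM heparin in 100 mM sodium acetate pH 7; 6 hr at 37 C, then Alexa 594 FP read.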
Tau fluor cs – counter-screen for tau fibril formation inhibitors | AID 1463 | Potency, µM (highest dose often 57.7 µM), for inactives: at the highest dose activity change, negative = decrease | hit rate 0.93% among 280,000 | tau K18 P301L Alexa594 fluorescence, heparin fibrillization; also: potency is read from the fitted curve at half-maximal effect; nearly all actives have a fitted effect of over 55% in size
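Human tau K18 P301L (15 uM unlabeled, 0.24 uM Alexa 594-labeled) in 100 mM sodium acetate pH 7 with 20 uM heparin, 6 hr at 37 C. ThT 30 uM added, 1 hr ambient; Alexa 594 FP and total fluorescence read at 555/632 nm.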
* hit, by the source's call; ? = inconclusive; nt = not tested or not shown; [ ] = dose if it differs, or a comment. Hits are enriched below; roughly 2.7% of the tested compounds scored in any of these assays. Unless noted, calls follow the shape of the dose curve; as a rule, active = well fitted curve in the direction sought with a large enough effect; inconclusive = small, poorly fitted or top-dose-only effect, or another doubt; inactive = no such curve, though single readings can be large; an effect the other way counts as inactive or inconclusive. % is scaled to controls: 0 for no effect and ±100 for the full control effect.

SMILES | Tau fibril ThT | FBPA coupling cs | Tau fibril FP | Tau fluor cs
C/C(=N/Nc1nc(-c2ccccc2)cc(-c2ccccc2)n1)c1ccc(N)cc1 | ? | 0.0 | 0.2% | ?
Cc1cc(C)c2c(=O)n(CC(=O)Nc3cccc(Cl)c3C)sc2n1 | nt | 2.5 | 20µM* | ?
CCOC(=O)c1c(C)oc2c1c1c(c3ccccc32)OCN(CCCC(=O)O)C1 | ? | -22.0 | 0.4% | ?
O=C(N=Nc1c(O)n(Cc2ccccc2)c2ccccc12)c1cc2ccccc2cc1O | 12.6µM* | 3.7 | ? | -23.4%
COc1ccc(OC)c(S(=O)(=O)NCCc2sc(-c3cccnc3)nc2C)c1 | -5.3% | nt | 4.7% | -5.2%
COCCN1C=C2C(=O)C(C)(OC(=O)CCC(=O)OC)C(=O)C=C2C=C1C1CC1 (stereo not drawn) | -16.1%[11.5 µM] | -45.4* | -7.8%[11.6 µM] | -12.7%[11.6 µM]
COc1ccc(C(=O)/C=C/c2ccc(C)cc2)c(OC(=O)c2ccc([N+](=O)[O-])cc2)c1 | 3.55µM* | -1.7 | 8.6% | ?
CC(NC(=O)CSc1nc(-c2cccc(Cl)c2)nc2cc(=O)[nH]n12)c1nc2ccccc2n1C (stereo not drawn) | 3.5% | nt | -3.3% | -1.5%
CC(=O)Nc1nc(-c2ccc3ccccc3c2)cs1 | nt | -0.2 | nt | nt
N#CC1=C2SCN(Cc3ccccc3)CN2C(=O)CC1c1ccc2c(c1)OCO2 (stereo not drawn) | 20µM* | -31.8* | ? | -22.6%
Cc1ccccc1NC(=O)Cn1c(=O)n(CCCC(=O)NCc2ccc3c(c2)OCO3)c(=O)c2ccccc21 | 7.9% | nt | -6.3% | -0.4%
COC(=O)CCCC1=CC2=C(c3ccccc3)C(=O)C(C)(OC(=O)C3CCCC3)C(=O)C2=CN1Cc1ccccc1 (stereo not drawn) | -15.1%[11.5 µM] | -3.5 | -5.1%[11.6 µM] | -8.5%[11.6 µM]
COc1cc2[nH]c3c(Cl)ncnc3c2cc1OC | ? | -42.8* | 0.8% | -16.0%
COC(=O)CCC(=O)OC1(C)C(=O)C=C2C=C(C3CC3)N(c3ccc(CO)cc3)C=C2C1=O (stereo not drawn) | -9.6%[11.5 µM] | -24.6 | 3.4%[11.6 µM] | -8.3%[11.6 µM]
COc1ccc(-c2cc(C)no2)cc1S(=O)(=O)N1CCc2ccccc21 | ? | nt | 15.3% | 28.2µM*[fluorescent]
O=C(O)COc1ccc(/C=N/NC(=O)c2ccc(-c3csc(Nc4ccc(Cl)cc4)n3)cc2)cc1 | ? | 2.9 | -4.2% | ?
O=C1OC(c2ccccc2)=N/C1=C\C=C\c1ccco1 | 14.1µM* | 3.9 | -4.4% | -12.3%
O=C1S/C(=C\C=C\c2ccco2)C(=O)N1c1ccc(O)cc1 | 14.1µM* | -23.2 | ? | 15.8µM*[quencher]
CCOC(=O)c1sc(=S)n(Cc2ccccc2)c1N | -15.1% | 0.9 | 11.6% | 15.8µM*[quencher]
O=[N+]([O-])c1ccc(-c2csc(N3CCc4ccccc4C3)n2)cc1 | 5.01µM* | -2.1 | 11.1% | ?
CC(=O)N1CCn2c3c(c(=O)c4cc(C)ccc42)CCC31 (stereo not drawn) | 25.1µM* | -42.3* | ? | ?
CC(C)OCc1cc(CN2CCN(c3cccc(C(F)(F)F)c3)CC2)c(O)c2ncccc12 | -14.2% | nt | 7.0% | -19.9%
Cc1ccc(/C=N/Nc2nncc(-c3ccccc3)n2)o1 | ? | 2.4 | -2.6% | -14.4%
CCN1CCC(N(Cc2cccc(OC)c2)C(=O)Nc2ccc(C)cc2Cl)CC1 | 1.4% | nt | -0.9% | 4.9%
CCc1ccc(Nc2nc(-c3cc4cccc(OC)c4oc3=O)c(CC)s2)cc1 | ? | nt | 11.2% | ?
SMILES | Tau fibril ThT | FBPA coupling cs | Tau fibril FP | Tau fluor cs
O=C(Nc1cccc(Cl)c1)Nc1cccc(Cl)c1 | -10.2% | -5.5 | ? | -21.6%
NC(=O)CC(NC(=O)c1ccccc1)c1ccc(NCc2ccc(F)cc2)c([N+](=O)[O-])c1 (stereo not drawn) | 25.1µM* | 0.3 | 2.3% | -20.1%
CN(C)c1ccc(NC(=O)CSc2nc(N)c(C(=O)Nc3ccc(N(C)C)cc3)s2)cc1 | 2.51µM* | -1.2 | 13.0% | 12.6µM*[quencher]
O=C(Nc1nccs1)C1CC=CCC1 (stereo not drawn) | nt | -0.3 | nt | nt
Cc1ccc2nc(SCc3nc(-c4ccc(Cl)cc4)no3)[nH]c2c1 | ? | nt | 17.8µM* | 10µM*[quencher]
CC1(C)CCC[C@]2(C)C3CC(=O)O[C@@]3(C)CC[C@H]12 (stereo partly drawn) | -7.6% | 4.4 | -7.9% | -10.9%
O=C1c2ccccc2C(=O)c2c(Nc3ccc(CCO)cc3)ccc(O)c21 | 2.82µM* | -6.4 | ? | 1.78µM*[quencher]
Cc1ccc(SCCC(=O)N/N=C/c2ccccc2O)cc1 | -7.7% | -29.1 | -12.7% | ?
CN(C)c1ccc(NC(=O)CSCc2nc3c(nnn3Cc3ccc(F)cc3)c(=O)[nH]2)cc1 | ? | -36.5* | 0.0% | -14.6%
CCCCC1=CC2=C(OC(C)=O)C(=O)C(C)(OC(=O)c3ccc(Cl)nc3)C(=O)C2=CO1 (stereo not drawn) | 22.4µM* | 0.6 | ? | ?
Cc1cccc2c1-c1sc(C(=O)N3CCN(c4cccc(Cl)c4)CC3)cc1CO2 | ? | nt | 4.0% | -9.2%
CCN(c1ccc(Cl)cc1)S(=O)(=O)c1nnc(NC(=O)c2ccccc2C)s1 | -12.2% | nt | ? | -9.2%
COCCn1c(=O)c(-c2cccc(C#N)c2)nc2cnc(N3CCNCC3)nc21 | nt | 1.2 | nt | nt
COc1cccc(NC(=O)Nc2ccc3nc(N4CCN(C)CC4)cc(C)c3c2)c1 | ? | nt | ? | 14.1µM*[quencher]
O=C(Nc1nc2ccccc2s1)c1ccc(N2CCCCC2)c([N+](=O)[O-])c1 | 4.47µM* | -0.7 | -13.9% | ?
COC(=O)c1cc(-c2ccccc2)sc1N | ? | -0.2 | 15.6% | ?
CC(C)CC(=O)n1sc(NC(=O)c2ccccc2)nc1=O | 22.4µM* | -10.3 | ? | -20.0%
COc1ccc(N2CCN(C(=O)c3cc(S(=O)(=O)N4CCC(C)CC4)cn3C)CC2)cc1 | -0.3% | nt | 2.1% | -13.8%
Cc1ccc(NC(=O)Cn2nc3c(cc2=O)CCCC3)cc1Cl | -6.7% | nt | 4.9% | -9.9%
O=C1/C(=N\S(=O)(=O)c2cccs2)C([n+]2cccc(Cc3ccccc3)c2)=C([O-])c2ccccc21 | ? | -38.2* | -2.4% | -26.4%
Cc1[nH]oc(=O)c1N=Nc1ccccc1 | 25.1µM* | 4.0 | ? | -15.7%
COc1ccc(CC(=O)Nc2cccc(SC)c2)cc1OC | 4.7% | 0.0 | 7.7% | -4.9%
CCc1nc(Nc2ccc(N3CCN(C(C)=O)CC3)cc2)c2oc3ccccc3c2n1 | 12.6µM* | -22.8 | 16.5% | ?
Cc1ccc(C)n1-c1ccccc1N | -24.0% | -55.9* | -11.7% | -17.9%
Oc1c(Cl)cc(Cl)cc1C=Nc1cc(C(F)(F)F)ccc1N1CCc2ccccc2C1 | 28.2µM* | -27.4 | ? | -27.7%
COc1cccc(N2CCN(S(=O)(=O)c3ccc(-n4cnnn4)cc3)CC2)c1 | 2.9% | -2.0 | -0.4% | -0.6%
CC(=O)C1=C(c2ccc(Cl)c(Cl)c2)N(C(C)=O)n2cnnc2S1 | 4.47µM* | nt | ? | ?
COc1c(C)cc(S(=O)(=O)NCCc2c(C)[nH]c3ccccc23)c(C)c1C | ? | nt | ? | 15.8µM*[quencher]
CCOc1cc(/C=C2\SC(=S)N(C(C(=O)O)c3ccccc3)C2=O)ccc1O (stereo not drawn) | ? | 19.6 | -0.4% | 2.6%
O=c1c(-c2cccs2)nc2cnc(N3CCNCC3)nc2n1CCc1ccccc1 | nt | -4.1 | nt | nt
